TRHR enhancer-1: TRH receptor (human) allosteric enhancement | TRHR cells, fluo-8 calcium fluorescence, EC20 TRH enhancement | enhancement, % at 2 µM | hit rate 0.66% among 360,000; in the data active means enhancement above about 30%; further: 0% is about no effect
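TRHR-expressing cells loaded with fluo-8 calcium dye were read kinetically (ex 480/em 530) during compound addition, then stimulated with an EC20 of TRH (10 nM final). Enhancement of the Gq-mediated intracellular calcium response was scored.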
TRHR agonist-1: activates the human TRH receptor; P34981; TRHR cells, calcium flux fluo-8, FDSS agonist mode; activation, % at 2 µM; hit rate 0.18% among 360,000; AID 493084; in the data active means activation above about 30%; further: 0% is about no effect
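In this calcium-flux screen, cells bearing human TRHR are dye-loaded with fluo-8, baselined for 10 cycles, then exposed to library compounds; positive kinetic calcium responses during the agonist phase mark hits, with TRH as control.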
TRPML1 ag: activates the human TRPML1 channel. Q9GZU1. TRPML1-expressing cells, Ca2+ dye fluorescence, FDSS. activation, % (test concentration not listed). hit rate 0.12% among 410,000. AID 624414; in the data active means activation above about 50%; inconclusive means mostly about 30% to 49%; further: 0% is about no effect
Target sequence (Q9GZU1 whole entry, looked up): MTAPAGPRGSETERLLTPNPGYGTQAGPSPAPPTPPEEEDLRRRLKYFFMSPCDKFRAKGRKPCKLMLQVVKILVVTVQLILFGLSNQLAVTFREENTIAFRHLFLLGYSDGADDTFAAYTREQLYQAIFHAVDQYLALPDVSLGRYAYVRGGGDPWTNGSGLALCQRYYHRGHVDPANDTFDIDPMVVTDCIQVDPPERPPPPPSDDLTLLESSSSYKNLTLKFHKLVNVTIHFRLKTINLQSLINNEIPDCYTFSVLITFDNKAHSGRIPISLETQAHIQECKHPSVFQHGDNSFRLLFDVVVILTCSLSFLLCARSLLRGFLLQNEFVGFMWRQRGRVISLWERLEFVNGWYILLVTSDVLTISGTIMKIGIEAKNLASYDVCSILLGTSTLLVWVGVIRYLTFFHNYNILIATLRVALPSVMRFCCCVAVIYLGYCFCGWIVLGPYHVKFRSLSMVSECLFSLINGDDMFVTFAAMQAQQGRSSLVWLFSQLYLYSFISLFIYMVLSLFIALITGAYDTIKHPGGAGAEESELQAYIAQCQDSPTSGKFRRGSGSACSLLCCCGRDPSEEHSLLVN
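Agonist activity was taken from a 110 s kinetic Ca2+ dye read on the FDSS after pinning compounds onto TRPML1-DL cells. The cells were seeded at 1,500/well with Tet inducer, incubated about 16 h, then dye-loaded at room temperature.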
TRPML1 inh: blocks the human TRPML1 channel; Q9GZU1; TRPML1-inducible cells, Ca2+ dye fluorescence, FDSS; stronger effect = lower value; inhibition of EC80 agonist-evoked calcium signal; activity change, negative = inhibition, % (no concentration beside the values); hit rate 0.02% among 390,000; in the data active means activity change below about -50%; inconclusive means between about -30% and that limit;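 further: stimulus is agonist 54-4 at its EC80 concentration; on the % scale 0 is the no-effect control and ±100 the full control effect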
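TRPML1-DL cells, Tet-induced overnight (~16 h, 37 °C) at 1,500 cells/well, were loaded with Ca8 no-wash dye plus quencher for 45-90 min at room temperature. Compounds were pinned during FDSS kinetic reading; agonist 54-4 at EC80 (4 uM final) then added.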
TRHR enhancer-2: confirmation of human TRH receptor allosteric enhancers | shares compounds with TRHR enhancer-1 | TRH receptor cell assay, enhancer confirmation qHTS | activity change, negative = inhibition, % at 46.1 µM | 970 tested, under 10 active | AID 493076;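 further: compound effect scored on response to added TRH at EC20 of 10 nM; 0% is about no effect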
TRHR agonist-2: human TRH receptor agonism confirmation; Potency, µM (top dose mostly 46.1 µM), without a hit: at the top dose activation, actives largely listed as activators; shares compounds with TRHR enhancer-1; hit rate 8% among 970; TRHR-expressing cells, agonist activation read-out; further: potency means the concentration at half of the fitted maximal effect; 0% is about no effect; nearly all actives have a fitted effect of over 75% in size
Numbers without * were called inactive. Rows were chosen to be rich in hits. Some 0.81% of all compounds tested hit in one or more screens of this group. Unless noted, the call rests on the fitted dose curve; in most records, active means well fitted curve in the direction sought with a large enough effect; inconclusive means small, poorly fitted or top-dose-only effect, or another doubt; inactive means no such curve, though single readings can be large; an effect the other way counts as inactive or inconclusive.

Results for Cc1cccc(CN2Cc3cccc4c3[C@H](C=CC4)CC2=O)c1 ?
TRPML1 ag: 0

How did CC(C)Oc1ccc(/C=C(/NC(=O)c2ccccc2)C(=O)NCCC(=O)O)cc1 do in these assays?
TRHR enhancer-1: 47*; TRHR agonist-1: 0; TRPML1 ag: 0; TRPML1 inh: 15; TRHR enhancer-2: -2; TRHR agonist-2: 0%

Results for COc1ccccc1C(=O)OCC(=O)Nc1ccc(N2CCCCC2)cc1 ?
TRPML1 ag: -1

How did CC(=O)Nc1nc2n(n1)C(c1ccccc1)C=C(c1ccccc1)N2 (stereo not given) do in these assays?
TRHR enhancer-1: 2; TRHR agonist-1: 39*; TRPML1 ag: 5; TRPML1 inh: -11; TRHR enhancer-2: -2; TRHR agonist-2: inconclusive

How did COC(=O)c1ccc(NC(=O)Cn2nc(C)c3ccccc3c2=O)cc1 do in these assays?
TRHR enhancer-1: 0; TRHR agonist-1: 0; TRPML1 ag: -1; TRPML1 inh: 4

What do the screens show for `CCc1nc(-c2cc(S(=O)(=O)N3CCN(c4ccccc4F)CC3)ccc2OC)no1`?
TRHR enhancer-1: -3; TRHR agonist-1: 0; TRPML1 ag: 3; TRPML1 inh: 43

Results for COc1cccc(SCC2(O)CCN(C(=O)c3ccc(Cl)cc3)CC2)c1 ?
TRHR enhancer-1: 59*; TRHR agonist-1: 0; TRPML1 ag: -1; TRPML1 inh: 1; TRHR enhancer-2: -5; TRHR agonist-2: 0%

How did O=C1/C(=C/c2ccccc2)Nc2ccccc21 do in these assays?
TRHR enhancer-1: 10; TRHR agonist-1: 50*; TRPML1 ag: inconclusive; TRPML1 inh: -8; TRHR enhancer-2: 14; TRHR agonist-2: 16µM*

Results for N#Cc1ccc(-c2cccnc2)nc1SCC(=O)c1ccccc1 ?
TRHR enhancer-1: -3; TRHR agonist-1: 38*; TRPML1 ag: inconclusive; TRPML1 inh: 3; TRHR enhancer-2: -5; TRHR agonist-2: 5%

Results for O=C(O)CC1(CC(=O)Nc2ccc3ccccc3c2)CCCCC1 ?
TRHR enhancer-1: 0; TRHR agonist-1: 0; TRPML1 ag: -1; TRPML1 inh: -5

Results for NC(=O)CSc1nnc(SCc2ccc(F)cc2)s1 ?
TRHR enhancer-1: 0; TRHR agonist-1: 31*; TRPML1 ag: 0; TRPML1 inh: 2; TRHR enhancer-2: -1; TRHR agonist-2: 2%

What do the screens show for `COc1ccc(/C=C(\C#N)C(=O)NCC2CCCO2)cc1OC` (stereo not given)?
TRHR enhancer-1: 1; TRHR agonist-1: 0; TRPML1 ag: -1; TRPML1 inh: -14

How did COc1ccc(NC(=O)COC(=O)c2ccc(N3CCCC3=O)cc2)cc1OC do in these assays?
TRHR enhancer-1: 43*; TRHR agonist-1: 0; TRPML1 ag: 1; TRPML1 inh: 1; TRHR enhancer-2: 4; TRHR agonist-2: -1%

How did COc1cccc(C2CC(c3ccc(NS(C)(=O)=O)cc3)=NN2C(=O)c2ccccc2)c1OC (stereo not given) do in these assays?
TRHR enhancer-1: 50*; TRHR agonist-1: 0; TRPML1 ag: 0; TRPML1 inh: -10; TRHR enhancer-2: -5; TRHR agonist-2: 4%

Results for O=C(NCc1nnc(-c2nc3ccccc3[nH]2)o1)C1CCCCC1 ?
TRHR enhancer-1: -6; TRHR agonist-1: 0

Results for Cc1cc(C)c2c(n1)nn1c(NCCCN(C)C)cc(C)nc21 ?
TRHR enhancer-1: 57*; TRHR agonist-1: 0; TRPML1 ag: -1; TRPML1 inh: -1; TRHR enhancer-2: 2; TRHR agonist-2: 0%

Results for COc1cc(C#N)c(NC(=O)CN2CCC(C(N)=O)CC2)cc1OC ?
TRHR enhancer-1: 61*; TRHR agonist-1: 0; TRPML1 ag: 0; TRPML1 inh: 42; TRHR enhancer-2: -5; TRHR agonist-2: 6%

What do the screens show for `CCOC(=O)c1cnc2c(Cl)cc(Cl)cc2c1Nc1cc(C(=O)O)ccc1C`?
TRHR enhancer-1: -3; TRHR agonist-1: -1; TRPML1 ag: 1; TRPML1 inh: -7

Results for COCCn1c(SCC(=O)N2CCCC2)nnc1C(C)C ?
TRHR enhancer-1: 5; TRHR agonist-1: 0; TRPML1 ag: 1; TRPML1 inh: 15

Results for Cc1cc(C)n(CC(O)COc2ccc3ccccc3c2)n1 (stereo not given) ?
TRHR enhancer-1: 0; TRHR agonist-1: 0; TRPML1 ag: -1; TRPML1 inh: -19

What do the screens show for `C/C(=C\c1ccc(F)cc1)C(=O)c1c(C)cc(C)[nH]c1=O`?
TRHR enhancer-1: 0; TRHR agonist-1: -1; TRPML1 ag: 1; TRPML1 inh: -13

Assay outcomes (PubChem BioAssay)
